Most compounds without a hit are left out; they make up all but 3.6% or so of the library.
Mm-Cpn inhibitor: Inhibitors of TCP-1 ring complex (TRiC) of Methanococcus maripaludis (MmCpn): qHTS; Chaperonin Mm-Cpn (Methanococcus maripaludis); purified Mm-Cpn ATPase, ADP Transcreener TR-FRET; Potency, µM (doses to about 76.9 µM), for the others: top-dose activity, negative = inhibition, most hits filed as inhibitors; 0.031% of 330,000 active; AID 504842, 2011; note: % is set by controls: 0 for no effect and ±100 for the full control effect; nearly all actives have a fitted effect of over 80% in size
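ATP (10 uM final) was added to archaeal chaperonin (25 nM final) after 10 min exposure to test compound at 37°C; after 30 min further incubation, ADP was detected by competitive TR-FRET.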
aSyn yeast inh: qHTS of alpha-syn Inhibitors; Potency, µM (titrated, usually from 46.1 µM), without a hit: at the highest dose growth rescue (activation), actives largely listed as activators; Yeast expressing alpha-synuclein, growth rescue, BacTiter-Glo, 24 h; 0.14% of 370,000 active; note: % of control where 0% means no effect; nearly all actives have a fitted effect of over 65% in size
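Screening used galactose-induced yeast with toxic alpha-synuclein levels, exposed to compound for 24 hr at 30 deg C. Cell growth, read with BacTiter-Glo luminescence, gave the measured signal.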
TDP43 rescue: qHTS of TDP-43 Inhibitors; TDP-43 expressing yeast growth rescue, BacTiter-Glo, 24 h; Potency, µM (series often up to 46.1 µM), for the others: at the top dose growth rescue (activation), most hits filed as activators; 1.8% of 410,000 active; AID 652104, 2013; note: % of control where 0% means no effect; nearly all actives have a fitted effect of over 50% in size
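Growth rescue of TDP-43-toxic yeast measured as ATP luminescence (BacTiter-Glo). Cells grown to mid-log in raffinose, induced in galactose at OD600=0.02, exposed to compound 24 hr at 30 deg C.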
Abeta yeast res: qHTS for compounds that reverse cellular toxicity of Amyloid beta (A-beta) peptide in yeast: Primary Screen; yeast expressing A-beta42, growth rescue, OD600, 48 h; response scale: 0% DMSO, 100% iron-clioquinol control; Potency, µM (top dose mostly 46.1 µM), usual class: activators; 0.063% of 410,000 active; note: nearly all actives have a fitted effect of over 55% in size
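Yeast growth medium received pinned compounds, then yeast cells expressing toxic A-beta were added; plates incubated at 30 C for 48 hr. Growth read as absorbance at 600 nm, normalized to DMSO and equimolar FeCl3 plus clioquinol controls.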
ClpP mod: qHTS Assay for Activators of ClpP. AID 651965, 2013. 1.9% of 340,000 active. Potency, µM (titrated, usually from 57.5 µM), for the others: at the top dose activity change, negative = active. purified B. subtilis ClpP, FRET peptide cleavage, 20 min. ATP-dependent Clp protease proteolytic subunit (Bacillus subtilis (strain 168)), P80244; active = well fitted falling curve with a large enough effect; inconclusive = small, poorly fitted or top-dose-only effect; inactive = no such curve, though single readings can be large or run the other way; note: the source files actives as falling curves though it sought activators and does not explain the sign; nearly all actives have a fitted effect of over 65% in size
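ClpP 10 microg/mL final, pH 8 Tris/KCl buffer with BSA, glycerol, Tween-20; compound pinned in; FRET-FV substrate; RT 20 min; Ex320/Em430; ΔFRET vs ADEP 5.8 microM, DMSO, no enzyme.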
FUS yeast rescue: qHTS for Suppressors of FUS Proteinopathy: Primary screen using FUS-linked yeast assay | S. cerevisiae FUS-expressing, growth rescue, OD600, 24 h | Potency, µM (titrated, usually from 76.6 µM), most hits filed as activators | 0.24% of 390,000 active;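 note: plate controls were DMSO vehicle for no effect and reference control for full effect; nearly all actives have a fitted effect of over 55% in size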
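Galactose (2%) drives FUS expression in yeast precultured in raffinose; seeding density OD 0.005. Test compounds incubated 24hr at 30C and 99% humidity before absorbance at 600 nm was measured.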
The depositor's hits bear a star; i = inactive; ? = inconclusive; . = not tested or not shown; [ ] = remark or other dose. Unless noted, calls come from the whole dose curve; as a rule, active = well fitted curve in the direction sought with a large enough effect; inconclusive = small, poorly fitted or top-dose-only effect, or another doubt; inactive = no such curve, though single readings can be large; an effect the other way counts as inactive or inconclusive. Potency is the fitted concentration of half-maximal effect.

SMILES	Mm-Cpn inhibitor	aSyn yeast inh	TDP43 rescue	Abeta yeast res	ClpP mod	FUS yeast rescue
CCc1cc2c(CN3CCN(CC)CC3)cc(=O)oc2cc1O	-6%	5%	12%	i	28µM*	i
Cc1ccc2cc(CN(CCCN3CCOCC3)C(=O)NC3CCCCC3)c(=O)[nH]c2c1C	-2%	8%	-18%	i	28µM*	i
CCOC(=O)c1[nH]c2ccc(OC)cc2c1NC(=O)CCN1CCC(C)CC1	-1%	-6%	10%	i	28µM*	i
Cc1nc(SC2CC(=O)N(c3ccccc3)C2=O)n[nH]1 (stereo not given)	4%	-11%	4.5µM*	i	.	i
CCCOc1ccc(-c2nc(OC)c3ccccc3n2)cc1	-2%	-11%	8%	i	32µM*	.
Cc1ccc(C(C(=O)NC(C)(C)C)N(Cc2ccco2)C(=O)Cn2nnc(-c3cccs3)n2)cc1 (stereo not given)	-1%	2%	5%	i	25µM*	i
Clc1ccccc1C1=CC(c2ccco2)n2ncnc2N1 (stereo not given)	2%	-3%	14µM*	i	-1%	i
COc1ccc(NC(=O)C2=C(C)Nc3c(C(=O)Nc4ccc(C)cc4)cnn3C2c2cccc(Cl)c2)cc1 (stereo not given)	.	.	0%	i	-5%	i
O=C(NCCc1csc(-c2ccc(F)cc2)n1)C(=O)Nc1ccc(Cl)cc1	.	.	-3%	i	-2%	i
Cc1ccc(N2CC(C(=O)OCC(=O)c3ccc[nH]3)CC2=O)cc1 (stereo not given)	1%	1%	22%	i	-1%	i
O=C(NCCc1nc2ccccc2n1Cc1c(F)cccc1Cl)c1ccco1	.	.	0%	i	-2%	i
COc1ccc(-c2sc(C(=O)c3ccc(Cl)cc3Cl)cc2CC(=O)O)cc1	50µM*	-59%	-94%	i	?	i
COc1ccccc1C(=O)NC1CCCCN(Cc2cccc(Cl)c2)C1=O (stereo not given)	.	.	.	.	.	i
O=C(c1ccco1)N1CC2(CC(c3ccc(Cl)cc3)=NO2)CN1Cc1ccc(Br)cc1 (stereo not given)	.	12%	32µM*	i	-1%	i
COc1ccc2c(=O)c(-c3ccccc3)c(C)oc2c1	2%	6%	11µM*	i	-5%	i
Cc1cccc(NC(=O)c2ccc([N+](=O)[O-])s2)c1C	1%	2%	11µM*	?	0%	i
O=C(COC(=O)C1=NN(c2ccccc2)C(=O)CC1)NCc1ccccc1Cl	0%	-3%	4%	i	28µM*	i
CCCCN(C)C(=O)c1cn(-c2cccc(OC)c2)c(=O)c2ccccc12	2%	0%	1%	i	-16%	i
Cc1ccc(CNC(=O)CN2C(=O)COc3ccc(S(=O)(=O)Nc4ccccc4)cc32)cc1	.	.	14%	i	0%	i
CN(c1ccccc1)c1nc2ccsc2c(=O)s1	-2%	0%	14µM*	i	-4%	i
Cc1cc(C(=O)N2CCCC(N3CCN(c4ccccc4C)CC3)C2)no1 (stereo not given)	.	-1%	5%	i	0%	i
CC1CCc2onc(C(=O)NCc3ccco3)c2C1 (stereo not given)	-3%	0%	25µM*	i	-9%	i
COc1ccc(-c2cc3ccccc3n2CC(O)CN2CCOCC2)cc1 (stereo not given)	-2%	0%	-10%	i	8.9µM*	i
Cc1ccc(-c2ccnc3nc(-n4cccc4)nn23)o1	1%	-3%	35µM*	i	.	i
COc1ccc2c(c1)CC/C(=C\c1ccc(C)o1)C2=O	0%	-1%	18µM*	i	-2%	i
SMILES	Mm-Cpn inhibitor	aSyn yeast inh	TDP43 rescue	Abeta yeast res	ClpP mod	FUS yeast rescue
O=C(O)c1ccc2cccc(Cl)c2c1O	?	-52%	7%	i	18µM*	i
CCOc1ccc(NC(=O)c2c(C)nn(-c3ccc(F)cc3)c2-n2cccc2)cc1	.	3%	17%	i	13%	i
Cc1cc2nc(C(C)(C)C)c(Cc3ccsc3)n2c(C)c1Br	.	-13%	13µM*	?	-1%	i
Clc1cccc(-n2cc(-c3ccccc3)c3c(NC4CCCC4)ncnc32)c1	.	.	0%	i	-1%	i
CN(C)C=NC(=O)c1ccc(N2CCN(c3ncc(C(F)(F)F)cc3Cl)CC2)cc1	.	-2%	2%	i	25µM*	i
CCOC(=O)N1CCC(NC(=O)CSCc2nc(-c3ccc(OC)c(OC)c3)oc2C)CC1	-1%	-1%	-6%	i	8.9µM*	i
O=C(c1cc2ccccc2cc1O)N1CCN(c2cccc(Cl)c2)CC1	-4%	13%	11µM*	?	-1%	i
Oc1ccccc1-c1nc(-c2cccs2)c(-c2cccs2)[nH]1	.	.	?	i	14µM*	i
C=CCn1c(C)cc(C(=O)COc2ccc(C)nc2[N+](=O)[O-])c1C	3%	9%	?	i	4µM*	i
CCN1CCN(c2csc3ccc(Br)cc3c2=O)CC1	.	.	?	i	?	i
N#Cc1nc(-c2ccco2)oc1NCc1cccnc1	0%	1%	-9%	i	26%	i
Cc1ccnc(NC(=O)c2cc([N+](=O)[O-])cc([N+](=O)[O-])c2)c1	1%	2%	-11%	i	-3%	i
Cc1ccc(CN2CCN(C3CCN(C(=O)c4ccccc4)CC3)C(=O)C2=O)cc1	.	.	23%	i	1%	i
O=C(CN(c1ccc(Cl)c(C(F)(F)F)c1)S(=O)(=O)c1ccccc1)N/N=C/c1cccc2c1OCCO2	3%	13%	17%	i	22µM*	.
O=C(CCCn1c(=O)c2cccn2c2cccnc21)NCc1ccccc1Br	.	.	12%	i	?	i
COc1ccc(S(=O)(=O)Nc2cc(C)ccn2)cc1	-9%	-9%	6%	i	14µM*	i
O=CNC1CCCc2c1[nH]c1ccc(Cl)cc21 (stereo not given)	-2%	16%	14µM*	i	-4%	.
O=c1c2cc3cccnc3nc2ncn1CCc1c[nH]c2ccccc12	.	.	.	.	.	i
COc1ccc(-c2nn(-c3ccccc3)cc2C2CC(c3cccs3)=NN2C(=O)CCC(=O)O)cc1 (stereo not given)	-2%	13%	13%	i	4%	i
COc1ccc(OCCn2c(=O)sc3ccccc32)cc1	-1%	25µM*	16µM*	i	-6%	i

Source: PubChem BioAssay (National Center for Advancing Translational Sciences (NCATS))
